PubChem BioAssay (Tox21)
Records with an inconclusive call do not appear. The source made the active and inactive calls. Unless noted, calls follow the shape of the dose curve; as a rule, active = well fitted curve in the direction sought with a large enough effect in the repeat runs; inconclusive = weak or mixed curves; inactive = no such curve, though single readings can be large; an effect the other way counts as inactive or inconclusive.

Tests used:
[1] = A CellTox Green Cytotoxicity Assay to monitor cytotoxicity in HEK293 cells - 32 hour (AID 1224881); also: nearly all actives have a fitted effect of over 40% in size; also: potency is read from the fitted curve at half-maximal effect
In short: (§1)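 Real-time, in one plate: 600 HEK293 cells/well with dead-cell DNA dye, pinned compound after 5 h, 37 C incubation over 40 h; viable cells give no appreciable fluorescence.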

[2] = A CellTox Green Cytotoxicity Assay to monitor cytotoxicity in HepG2 cells - 0 hour (AID 1224882); also: nearly all actives have a fitted effect of over 35% in size
In short: (§2)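 Cytotoxicity was tracked as dead-cell DNA fluorescence in HepG2 cells treated with test compounds at 37 C; each time-point value comes from one kinetic series spanning 0, 8, 16, 24, 32 and 40 h.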

[3] = A CellTox Green Cytotoxicity Assay to monitor cytotoxicity in HEK293 cells - 8 hour (AID 1224884); also: nearly all actives have a fitted effect of over 35% in size; also: potency is read from the fitted curve at half-maximal effect
In short: as §1

[4] = qHTS RealTime-Glo MT Cell Viability Assay in HepG2 cells - 16 hour (AID 1224885); also: nearly all actives have a fitted effect of over 50% in size; also: potency is read from the fitted curve at half-maximal effect
In short: (§3)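 HepG2 suspension premixed with RealTime-Glo reagents is plated at 600 cells per well and left 5 h at 37 C/5% CO2. Compounds in DMSO then go in, and bioluminescence reflecting viable cell number is recorded over 40 h.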

[5] = A CellTox Green Cytotoxicity Assay to monitor cytotoxicity in HEK293 cells - 16 hour (AID 1224888); also: nearly all actives have a fitted effect of over 35% in size
In short: as §1

[6] = qHTS RealTime-Glo MT Cell Viability Assay in HepG2 cells - 0 hour (AID 1224889); also: nearly all actives have a fitted effect of over 50% in size; also: potency is read from the fitted curve at half-maximal effect
In short: as §3

[7] = A CellTox Green Cytotoxicity Assay to monitor cytotoxicity in HepG2 cells - 8 hour (AID 1224890); also: nearly all actives have a fitted effect of over 45% in size; also: potency is read from the fitted curve at half-maximal effect
In short: as §2

[8] = biological target: Estrogen receptor (Homo sapiens) (UniProt P03372); assay: qHTS assay to identify small molecule antagonists of the estrogen receptor alpha (ER-alpha) signaling pathway using the BG1 cell line in the presence of 0.1 nM 17-beta-estradiol (AID 1259244); also: nearly all actives have a fitted effect of over 50% in size
Sequence of Estrogen receptor (Homo sapiens) (P03372 whole entry, looked up): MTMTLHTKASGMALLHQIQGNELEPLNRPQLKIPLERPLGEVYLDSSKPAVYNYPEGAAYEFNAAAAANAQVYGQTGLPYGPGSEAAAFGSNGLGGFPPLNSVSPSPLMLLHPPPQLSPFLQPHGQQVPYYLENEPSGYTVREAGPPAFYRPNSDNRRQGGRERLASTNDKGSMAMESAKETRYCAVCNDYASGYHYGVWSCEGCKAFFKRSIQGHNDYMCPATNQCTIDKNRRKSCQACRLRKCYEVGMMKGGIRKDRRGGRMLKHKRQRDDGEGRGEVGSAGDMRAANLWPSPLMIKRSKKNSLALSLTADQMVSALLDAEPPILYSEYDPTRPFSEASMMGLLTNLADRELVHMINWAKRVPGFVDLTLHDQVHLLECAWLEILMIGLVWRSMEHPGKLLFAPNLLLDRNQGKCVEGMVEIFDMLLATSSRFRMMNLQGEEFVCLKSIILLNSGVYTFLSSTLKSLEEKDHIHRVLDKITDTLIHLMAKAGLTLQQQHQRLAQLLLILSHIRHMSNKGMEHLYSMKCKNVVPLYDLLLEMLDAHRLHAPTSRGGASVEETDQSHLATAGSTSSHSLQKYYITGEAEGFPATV
In short: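 Luciferase signal from VM7Luc4E2 ERE-reporter cells, co-dosed with test compound and 0.1 nM final 17beta-estradiol for 22 h, read with ONE-Glo.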

[9] = qHTS assay to identify small molecule phospholipidosis (PLD) inducers (AID 1259344; active = well fitted curve in the direction sought with a large enough effect; an effect the other way counts as inactive or inconclusive; also: potency is read from the fitted curve at half-maximal effect)
In short: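 Cells (HepG2, 900 per well) attach for 4 h, receive LipidTOX Red and compound together, incubate 24 h at 37 C, are fixed 30 min with paraformaldehyde/Hoechst, then imaged at one site per well.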

[10] = qHTS assay to identify small molecule HDAC inhibitors (AID 1259364);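 also: wild-type HCT-116 cells with endogenous class I/II HDAC activity; top concentration of the series differs between compounds; nearly all actives have a fitted effect of over 45% in size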
In short: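 HCT-116 wt cells, 1,500/well, overnight attach. Compounds (DMSO) 2 h, 37 °C. HDAC-Glo I/II, 30 min RT. Luminescence.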

[11] = qHTS assay to identify small molecule HDAC inhibitors - cell viability counter screen (AID 1259365); also: series mostly up to about 92 µM; nearly all actives have a fitted effect of over 50% in size
In short: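 After overnight seeding at 1,500 cells per well, wild-type HCT-116 cultures took up compounds in DMSO for 2hr at 37 C. Viable cell content came from luminescence with CellTiter-Glo.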

[12] = qHTS assay to identify small molecule agonists of the sonic hedgehog signaling (Shh) pathway - cell viability counter screen (AID 1259366); also: nearly all actives have a fitted effect of over 50% in size; also: potency is read from the fitted curve at half-maximal effect
In short: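 Same-well cytotoxicity read. Gli1-Luc reporter 3T3 cells; compounds 24hr, 37C/5% CO2; CellTiter-Fluor fluorescence.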

[13] = qHTS assay to identify small molecule agonists of the sonic hedgehog signaling (Shh) pathway (AID 1259368; calls by dose curve;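 also: NIH/3T3-derived 3T3Gli1-Luc cells carrying a stable Gli1-driven firefly luciferase reporter; series mostly up to about 92 µM; nearly all actives have a fitted effect of over 15% in size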)
In short: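 Following a 24 hr incubation with DMSO-dissolved compounds at 37 C, 5% CO2, Gli1-Luc NIH/3T3-derived cells received luciferase reagent for 30 min at room temperature prior to luminescence measurement.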

[14] = qHTS RealTime-Glo MT Cell Viability Assay in HEK293 cells - 24 hour (AID 1224886); also: nearly all actives have a fitted effect of over 50% in size; also: potency is read from the fitted curve at half-maximal effect
In short: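 Reads taken at 0, 8, 16, 24, 32 and 40 h from the same wells. HEK293 cells (600/well) carried RealTime-Glo reagents from seeding, with compound added after a 5 h settle at 37 C.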

[15] = qHTS assay to identify small molecule antagonists of the estrogen receptor alpha (ER-alpha) signaling pathway using the BG1 cell line in the presence of 0.1 nM 17-beta-estradiol - cell viability counter screen (AID 1259241); also: nearly all actives have a fitted effect of over 40% in size
In short: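 Estradiol-stimulated (0.1 nM) VM7Luc4E2 cells exposed to compounds 22 hr; viability measured by fluorescence of cleaved CellTiter-Fluor substrate after 30 min.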

[16] = qHTS assay to identify small molecule antagonists of the androgen receptor (AR) signaling pathway using the MDA cell line in the presence of 0.5 nM R1881 - cell viability counter screen (AID 1259242); also: nearly all actives have a fitted effect of over 45% in size
In short: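 Cells seeded at 3,000/well and allowed 5 hr at 37C, 0% CO2 before compound transfer and R1881 (0.5 nM final) addition; 16 hr later, live-cell protease fluorescence indicated cytotoxicity.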

[17] = biological target: Androgen receptor (Homo sapiens) (UniProt P10275); assay: qHTS assay to identify small molecule antagonists of the androgen receptor (AR) signaling pathway using the MDA cell line in the presence of 0.5 nM R1881 (AID 1259243); also: nearly all actives have a fitted effect of over 50% in size; also: potency is read from the fitted curve at half-maximal effect
Sequence of Androgen receptor (Homo sapiens) (P10275 whole entry, looked up): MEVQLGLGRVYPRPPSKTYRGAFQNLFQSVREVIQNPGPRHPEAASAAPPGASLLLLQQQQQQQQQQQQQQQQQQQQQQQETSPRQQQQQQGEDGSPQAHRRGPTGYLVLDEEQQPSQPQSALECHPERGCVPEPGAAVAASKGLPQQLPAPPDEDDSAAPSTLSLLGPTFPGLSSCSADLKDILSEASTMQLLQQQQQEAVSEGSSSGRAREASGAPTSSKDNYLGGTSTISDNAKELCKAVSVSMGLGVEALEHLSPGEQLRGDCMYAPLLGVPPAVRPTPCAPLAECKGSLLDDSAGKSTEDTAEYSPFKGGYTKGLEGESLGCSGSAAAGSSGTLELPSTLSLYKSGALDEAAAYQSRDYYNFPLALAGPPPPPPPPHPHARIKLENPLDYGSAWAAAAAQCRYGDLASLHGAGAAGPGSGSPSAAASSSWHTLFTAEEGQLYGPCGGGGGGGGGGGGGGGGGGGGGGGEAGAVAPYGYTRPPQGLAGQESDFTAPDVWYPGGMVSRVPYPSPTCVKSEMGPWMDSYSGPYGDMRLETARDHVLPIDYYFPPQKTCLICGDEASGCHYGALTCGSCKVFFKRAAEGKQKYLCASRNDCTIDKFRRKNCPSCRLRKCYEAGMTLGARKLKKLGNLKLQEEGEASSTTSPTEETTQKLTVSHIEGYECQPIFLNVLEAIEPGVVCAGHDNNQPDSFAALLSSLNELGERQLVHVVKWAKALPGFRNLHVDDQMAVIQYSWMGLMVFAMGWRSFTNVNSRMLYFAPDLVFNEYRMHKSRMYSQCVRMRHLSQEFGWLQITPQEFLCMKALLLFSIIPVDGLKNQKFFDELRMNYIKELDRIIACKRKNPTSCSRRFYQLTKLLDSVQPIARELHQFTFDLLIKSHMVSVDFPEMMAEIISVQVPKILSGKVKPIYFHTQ
In short: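 Luminescence from an AR/GR-responsive MMTV-luciferase construct in MDA-kb2 breast carcinoma cells, read 30 min after ONE-Glo, following 16 hr co-treatment with compounds and 0.5 nM R1881.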

[18] = qHTS assay to identify small molecule antagonists of the sonic hedgehog signaling (Shh) pathway - cell viability counter screen (AID 1259367); also: nearly all actives have a fitted effect of over 55% in size
In short: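 Cytotoxicity was assessed in parallel with Shh reporter activity by measuring live-cell protease fluorescence (CellTiter-Fluor) in NIH/3T3 cells stably carrying Gli1-Luc, treated with compound under conditioned medium stimulation for 23 hr plus 1 hr reagent incubation.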

[19] = qHTS RealTime-Glo MT Cell Viability Assay in HEK293 cells - 8 hour (AID 1224887); also: nearly all actives have a fitted effect of over 50% in size; also: potency is read from the fitted curve at half-maximal effect
In short: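 Kinetic, non-lysing viability readout. Seed HEK293 (600/well) with reagent, incubate 5 h at 37 C/5% CO2, pin 23 nL compound in DMSO, incubate at 37 C, read luminescence at 0, 8, 16, 24, 32, 40 h.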

[20] = A CellTox Green Cytotoxicity Assay to monitor cytotoxicity in HepG2 cells - 32 hour (AID 1224883); also: nearly all actives have a fitted effect of over 50% in size
In short: as §2
% is scaled to controls: 0 for no effect and ±100 for the full control effect.

O=C1[C@H]2CCCC[C@H]2C(=O)N1CCCCN1CCN(c2nsc3ccccc23)CC1
inactive: Potency [1] | Potency [2] | Potency [3] | Potency [4] | Potency [5] | Potency [6] | Potency [7] | Potency [8] | Potency [10] | Potency [11] | outcome [13]
active: Potency [9] 14.1 µM | Potency [12] 15 µM

COC(=O)C1=C(C)NC(COC(N)=O)=C(C(=O)OC(C)C)C1c1cccc(Cl)c1Cl (configuration not stated)
active: Potency [4] 23.9 µM | Potency [14] 26.8 µM | Potency [6] 1.9 µM
inactive: Potency [1] | Potency [2] | Potency [3] | Potency [5] | Potency [7] | Potency [15] | Potency [16] | Potency [17] | Potency [8] | PLD induction [9] -2.54% [at 7.66 µM] | Potency [10] | Potency [11] | Potency [12] | outcome [13]

Cc1cccc(Nc2ccccc2)c1
inactive: Potency [2] | Potency [3] | Potency [4] | Potency [5] | Potency [6] | Potency [15] | Potency [16] | Potency [10] | Potency [11] | Potency [12] | Potency [18] | outcome [13]
active: Potency [1] 34.7 µM | Potency [7] 49 µM | Potency [17] 24.3 µM

Cc1ccc(C(=O)Oc2ccc(C(O)CNC(C)(C)C)cc2OC(=O)c2ccc(C)cc2)cc1 (configuration not stated)
active: Potency [1] 26.8 µM | Potency [3] 23.9 µM | Potency [4] 21.3 µM | Potency [7] 23.9 µM
inactive: Potency [2] | Potency [16] | Potency [8] | Potency [10] | Potency [11] | Potency [18] | outcome [13]

COc1ccnc(CS(=O)c2nc3ccc(OC(F)F)cc3[nH]2)c1OC (configuration not stated)
inactive: Potency [1] | Potency [2] | Potency [3] | Potency [4] | Potency [19] | Potency [5] | Potency [6] | Potency [7] | Potency [15] | Potency [16] | Potency [9] | Potency [10] | Potency [11] | Potency [12] | Potency [18] | outcome [13]

O=C(O)C(S)C(S)C(=O)O (configuration not stated)
inactive: Potency [1] | Potency [20] | Potency [3] | Potency [4] | Potency [14] | Potency [19] | Potency [5] | Potency [6] | Potency [15] | Potency [16] | Potency [9] | Potency [10] | Potency [11] | Potency [12] | Potency [18] | outcome [13]

C[C@@H](c1ncncc1F)C(O)(Cn1cncn1)c1ccc(F)cc1F (some centres not stated)
inactive: Potency [1] | Potency [20] | Potency [3] | Potency [14] | Potency [19] | Potency [5] | Potency [6] | Potency [7] | Potency [15] | Potency [16] | Potency [17] | Potency [8] | Potency [9] | Potency [10] | Potency [11] | Potency [12] | Potency [18] | outcome [13]

OC[C@H]1O[C@@H](OCCc2ccc(O)cc2)[C@H](O)[C@@H](O)[C@@H]1O
inactive: Potency [1] | Potency [20] | Potency [3] | Potency [4] | Potency [14] | Potency [19] | Potency [5] | Potency [6] | Potency [15] | Potency [16] | Potency [9] | Potency [10] | Potency [11] | Potency [12] | Potency [18] | outcome [13]

C=C1C(=C/C=C2\CCC[C@]3(C)[C@@H]([C@H](C)/C=C/[C@@H](O)C4CC4)CC[C@@H]23)C[C@@H](O)C[C@@H]1O
inactive: Potency [1] | Potency [20] | Potency [3] | Potency [4] | Potency [5] | Potency [7] | Potency [15] | Potency [16] | Potency [10] | Potency [11] | Potency [12] | Potency [18] | outcome [13]
active: Potency [19] 19 µM

Cc1ccc(C(C)OC(=O)C2(C)CCC(C(=O)O)C2(C)C)cc1 (configuration not stated)
inactive: Potency [1] | Potency [20] | Potency [3] | Potency [14] | Potency [19] | Potency [5] | Potency [6] | Potency [7] | Potency [15] | Potency [16] | Potency [10] | Potency [11] | Potency [12] | Potency [18] | outcome [13]

CN1CCN(C(c2ccccc2)c2ccccc2)CC1
inactive: Potency [1] | Potency [20] | Potency [3] | Potency [4] | Potency [14] | Potency [19] | Potency [6] | Potency [7] | Potency [15] | Potency [16] | Potency [17] | Potency [8] | Potency [9] | Potency [10] | Potency [11] | outcome [13]

Nc1ccc(S(=O)(=O)Nc2ccccc2)cc1
inactive: Potency [1] | Potency [20] | Potency [3] | Potency [4] | Potency [14] | Potency [19] | Potency [5] | Potency [6] | Potency [7] | Potency [15] | Potency [16] | Potency [9] | Potency [10] | Potency [11] | Potency [12] | Potency [18] | outcome [13]

CC1OC(=O)C(C)OC1=O (configuration not stated)
inactive: Potency [1] | Potency [20] | Potency [3] | Potency [4] | Potency [14] | Potency [19] | Potency [15] | Potency [16] | Potency [8] | Potency [10] | Potency [11] | Potency [12] | Potency [18] | outcome [13]

C=CC1CC2C=CC1C2 (configuration not stated)
inactive: Potency [1] | Potency [20] | Potency [3] | Potency [14] | Potency [19] | Potency [5] | Potency [6] | Potency [7] | Potency [15] | Potency [16] | Potency [8] | Potency [10] | Potency [11] | Potency [12] | Potency [18] | outcome [13]

C#C[C@]1(O)CC[C@H]2[C@@H]3CCc4cc(OC5CCCC5)ccc4[C@H]3CC[C@@]21C
inactive: Potency [1] | Potency [2] | Potency [3] | Potency [5] | Potency [6] | Potency [15] | Potency [16] | Potency [9] | Potency [10] | Potency [11] | Potency [12] | Potency [18] | outcome [13]
